Assay results from PubChem BioAssay (NCATS).
Records with an inconclusive call do not appear. Where a call stands in place of a potency, no number is given. A number with no mark means an inactive call. The source made the active and inactive calls. Calls come from the whole dose curve; as a rule, active = well fitted curve in the direction sought with a large enough effect; inconclusive = small, poorly fitted or top-dose-only effect, or another doubt; inactive = no such curve, though single readings can be large; an effect the other way counts as inactive or inconclusive.

How the values were obtained:
[1] = target: Rap guanine nucleotide exchange factor 3 (Homo sapiens) (UniProt O95398); experiment: Confirmatory qHTS for antagonist of cAMP-regulated guanine nucleotide exchange factor 3 (EPAC1) (AID 1645880); settings: EPAC1 Rap1B-BODIPY-GDP exchange, fluorescence; activity, negative = inhibition: at 115 µM (top of the series); note: nearly all actives have a fitted effect of over 55% in size; note: potency is the fitted concentration of half-maximal effect
Sequence of Rap guanine nucleotide exchange factor 3 (Homo sapiens) (O95398 whole entry, looked up): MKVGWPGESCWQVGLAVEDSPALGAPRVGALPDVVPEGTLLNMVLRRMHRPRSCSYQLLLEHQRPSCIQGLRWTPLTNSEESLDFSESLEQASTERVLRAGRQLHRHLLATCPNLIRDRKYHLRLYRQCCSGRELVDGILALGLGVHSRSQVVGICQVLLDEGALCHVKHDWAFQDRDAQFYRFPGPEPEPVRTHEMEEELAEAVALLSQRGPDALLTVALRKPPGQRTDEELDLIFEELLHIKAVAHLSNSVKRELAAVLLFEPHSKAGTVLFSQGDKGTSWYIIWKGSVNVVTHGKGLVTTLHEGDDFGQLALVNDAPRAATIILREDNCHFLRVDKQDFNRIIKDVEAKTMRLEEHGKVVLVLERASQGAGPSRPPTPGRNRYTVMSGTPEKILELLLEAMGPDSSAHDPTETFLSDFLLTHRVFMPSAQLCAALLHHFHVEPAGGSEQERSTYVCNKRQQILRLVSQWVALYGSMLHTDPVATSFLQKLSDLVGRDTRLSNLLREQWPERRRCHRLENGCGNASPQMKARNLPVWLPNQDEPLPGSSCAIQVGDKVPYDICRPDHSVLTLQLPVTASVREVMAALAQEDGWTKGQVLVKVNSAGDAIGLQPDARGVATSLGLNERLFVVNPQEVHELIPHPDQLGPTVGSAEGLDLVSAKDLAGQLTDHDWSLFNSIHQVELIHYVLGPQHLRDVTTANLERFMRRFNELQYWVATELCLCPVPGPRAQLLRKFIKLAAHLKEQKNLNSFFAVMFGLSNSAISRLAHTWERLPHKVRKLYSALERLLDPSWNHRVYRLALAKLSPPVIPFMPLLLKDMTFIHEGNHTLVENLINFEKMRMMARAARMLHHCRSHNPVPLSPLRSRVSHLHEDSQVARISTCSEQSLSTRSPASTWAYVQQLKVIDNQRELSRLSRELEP
How it was run: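 Nucleotide exchange uses 100 nM EPAC1, 250 nM RAP1B-BODIPY-GDP and 50 uM GDP, with compounds in a concentration-titration series. After 5 min at room temperature, fluorescence (480 nm ex/540 nm em) is read every 5 min for 30 min. Data are normalized to control ATA and DMSO.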

[2] = target: Rap guanine nucleotide exchange factor 3 (Homo sapiens) (UniProt O95398); experiment: Confirmatory qHTS for agonist of cAMP-regulated guanine nucleotide exchange factor 3 (EPAC1) (AID 1645881); note: nearly all actives have a fitted effect of over 75% in size; note: potency is the fitted concentration of half-maximal effect;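 for activation: EPAC1 catalysed release of BODIPY-GDP from Rap1B seen as fluorescence loss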
[3] = target: Rap guanine nucleotide exchange factor 4 (Homo sapiens) (UniProt Q8WZA2); experiment: Confirmatory qHTS for agonist of cAMP-regulated guanine nucleotide exchange factor 4 (EPAC2) (AID 1645884);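 note: nucleotide exchange releases bodipy-GDP from Rap1 and this lowers its fluorescence; nearly all actives have a fitted effect of over 65% in size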; note: potency is the fitted concentration of half-maximal effect
Sequence of Rap guanine nucleotide exchange factor 4 (Homo sapiens) (Q8WZA2 whole entry, looked up): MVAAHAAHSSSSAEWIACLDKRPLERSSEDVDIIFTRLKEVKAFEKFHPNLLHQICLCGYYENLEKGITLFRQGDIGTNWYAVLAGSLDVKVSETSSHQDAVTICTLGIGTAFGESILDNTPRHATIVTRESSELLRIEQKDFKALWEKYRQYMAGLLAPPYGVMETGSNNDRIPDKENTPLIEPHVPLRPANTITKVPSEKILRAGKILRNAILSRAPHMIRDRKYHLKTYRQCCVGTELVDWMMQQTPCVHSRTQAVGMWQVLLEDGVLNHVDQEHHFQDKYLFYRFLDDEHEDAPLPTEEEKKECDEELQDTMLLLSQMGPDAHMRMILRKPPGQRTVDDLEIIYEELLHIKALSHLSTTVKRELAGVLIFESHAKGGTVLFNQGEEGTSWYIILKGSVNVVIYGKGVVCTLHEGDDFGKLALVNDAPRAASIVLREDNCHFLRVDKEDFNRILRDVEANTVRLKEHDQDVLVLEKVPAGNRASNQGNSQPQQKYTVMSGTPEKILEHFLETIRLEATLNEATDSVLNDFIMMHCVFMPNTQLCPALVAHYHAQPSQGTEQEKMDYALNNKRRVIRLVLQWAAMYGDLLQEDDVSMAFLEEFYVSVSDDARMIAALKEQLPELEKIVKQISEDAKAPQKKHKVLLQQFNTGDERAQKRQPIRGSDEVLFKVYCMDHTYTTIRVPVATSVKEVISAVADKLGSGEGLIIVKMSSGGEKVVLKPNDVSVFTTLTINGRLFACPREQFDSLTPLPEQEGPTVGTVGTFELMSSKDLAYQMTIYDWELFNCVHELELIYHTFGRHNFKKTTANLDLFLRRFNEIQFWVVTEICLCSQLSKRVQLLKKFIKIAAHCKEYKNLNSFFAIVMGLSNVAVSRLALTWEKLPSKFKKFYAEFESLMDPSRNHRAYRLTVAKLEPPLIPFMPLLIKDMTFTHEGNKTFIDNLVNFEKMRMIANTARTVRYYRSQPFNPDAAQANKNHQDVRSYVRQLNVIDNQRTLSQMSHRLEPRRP

[4] = target: Rap guanine nucleotide exchange factor 4 (Homo sapiens) (UniProt Q8WZA2); experiment: Confirmatory qHTS for antagonist of cAMP-regulated guanine nucleotide exchange factor 4 (EPAC2) (AID 1645885); note: nearly all actives have a fitted effect of over 25% in size; note: potency is the fitted concentration of half-maximal effect
[5] = target: Rap guanine nucleotide exchange factor 3 (Homo sapiens) (UniProt O95398); experiment: Counterscreen qHTS for antagonist of cAMP-regulated guanine nucleotide exchange factor 3 (EPAC1) (AID 1645888);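 note: fluorescence loss as bound BODIPY-GDP is released from Rap1B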
How it was run: (§1)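 Rap1B–BODIPY-GDP (250 nM) with 50 uM GDP; compounds pin-transferred to 9.74 nM–152 uM final (activator) or from 7.32 nM upwards (inhibitor). Fluorescence Ex/Em 480/540 nm read at 5 and 30 min, then after adding cAMP or buffer, at room temperature.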

[6] = target: Rap guanine nucleotide exchange factor 3 (Homo sapiens) (UniProt O95398); experiment: Counterscreen qHTS for agonist of cAMP-regulated guanine nucleotide exchange factor 3 (EPAC1) (AID 1645889); note: nearly all actives have a fitted effect of over 40% in size; note: potency is the fitted concentration of half-maximal effect
How it was run: as §1

SMILES | Potency [1] | Potency [2] | Potency [3] | Potency [4] | activity change, negative = inhibition [5] | Potency [6] | activation [3] | activation [6] | Potency [5]
CN1/C(=C\C=C2/SC(=S)N(CC(=O)O)C2=O)C(C)(C)c2ccccc21 | inactive | 44.7 µM (active) | 7.94 µM (active) | inactive | 286% [at 30.8 µM] | 10 µM (active) | – | – | –
Cc1cc(-c2nn(-c3ccccc3F)cc2CN2CCCC(O)C2)c(C)s1 (stereo not given) | inactive | inactive | – | inactive | -17.9% [at 30.8 µM] | – | 2.57% [at 17.1 µM, percent relative to cAMP agonist control] | 23.9% [at 30.8 µM] | –
O=c1c2cc([N+](=O)[O-])cc([N+](=O)[O-])c2[nH]n1-c1ccccc1 | 35.5 µM (active) | inactive | – | inactive | -31.5% [at 30.8 µM] | – | 3.37% [at 17.1 µM, percent relative to cAMP agonist control] | 10.6% [at 30.8 µM] | –
O=S(=O)(Nc1cc2nc3ccccc3nc2n1Cc1ccccc1)c1ccc(Cl)cc1 | 9.53 µM (active) | inactive | inactive | 37.9 µM (active) | – | inactive | – | – | inactive
O=S(=O)(O)c1cccc(N=Nc2c(O)ccc3ccccc23)c1 | 37.9 µM (active) | inactive | inactive | 23.9 µM (active) | – | inactive | – | – | inactive
O=C(O)CN1C(=O)/C(=C\c2cc(Br)ccc2OCc2ccc(Cl)cc2)SC1=S | 30.1 µM (active) | inactive | inactive | 47.8 µM (active) | – | inactive | – | – | inactive
CCc1nnc(NS(=O)(=O)c2ccc(NCc3cc(Cl)ccc3O)cc2)s1 | 39.8 µM (active) | inactive | – | inactive | -8.7% [at 30.8 µM] | – | -0.696% [at 17.1 µM, percent relative to cAMP agonist control] | 11.7% [at 30.8 µM] | –
CC1CCC/C(=C\Nc2ccc(O)cc2)C1=O (stereo not given) | inactive | inactive | – | inactive | -12.6% [at 30.8 µM] | – | 6.29% [at 17.1 µM, percent relative to cAMP agonist control] | 3.58% [at 30.8 µM] | –
O=C1CCC([N+](=O)[O-])C(c2cccc3ccccc23)N1 (stereo not given) | inactive | inactive | – | inactive | -21.9% [at 30.8 µM] | – | 0% [at 17.1 µM, percent relative to cAMP agonist control] | 45.7% [at 30.8 µM] | –
Cc1nn(C(=O)c2ccco2)c(C)c1Sc1ccccc1 | inactive | inactive | inactive | 10.7 µM (active) | – | inactive | – | – | inactive
Cc1ccc(C)c(S(=O)(=O)Nc2ccc(C(=O)NCC(c3ccco3)N(C)C)cc2)c1 (stereo not given) | inactive | inactive | – | inactive | -1.62% [at 30.8 µM] | – | 5.83% [at 17.1 µM, percent relative to cAMP agonist control] | 6.54% [at 30.8 µM] | –
CCN(CC)c1ccc2cc(C(C)=O)c(=O)oc2c1 | inactive | 89.1 µM (active) | 100 µM (active) | inactive | – | 50.1 µM (active) | – | – | inactive
C/C(Cc1ccccc1)=N\NC(=O)c1cccnc1 | inactive | inactive | – | inactive | -5.84% [at 30.8 µM] | – | 21.1% [at 17.1 µM, percent relative to cAMP agonist control] | 15.7% [at 30.8 µM] | –
Cc1cc2oc(=O)cc(CN3CCCC3)c2cc1Cl | inactive | inactive | – | inactive | 3.14% [at 30.8 µM] | – | -3.71% [at 17.1 µM, percent relative to cAMP agonist control] | 28.8% [at 30.8 µM] | –
O=C1C(=Cc2ccco2)CCC1=Cc1ccco1 | inactive | inactive | inactive | 60.1 µM (active) | – | inactive | – | – | inactive
CC1CCCN(C(=O)c2cccc(S(=O)(=O)Nc3cc(C(F)(F)F)ccc3Cl)c2)C1 (stereo not given) | 21.3 µM (active) | inactive | inactive | 26.9 µM (active) | – | inactive | – | – | inactive
COc1cccc2c1OC1(C)CC2/C(=C(\C)O)C(=O)N1 (stereo not given) | inactive | inactive | inactive | inactive | – | inactive | – | – | inactive
Cc1ccn2c(=O)c(NC(=O)c3ccc(Br)o3)c(C)nc2c1 | inactive | inactive | – | inactive | -1.7% [at 30.8 µM] | – | 4.58% [at 17.1 µM, percent relative to cAMP agonist control] | -2.62% [at 30.8 µM] | –
COc1ccc(OCC(=O)OCCNC(=O)c2cccnc2)cc1 | inactive | inactive | – | inactive | -8.99% [at 30.8 µM] | – | -1.04% [at 17.1 µM, percent relative to cAMP agonist control] | 0.499% [at 30.8 µM] | –
COc1ccc(C)cc1Cn1nnc2ccccc21 | inactive | inactive | inactive | inactive | – | inactive | – | – | inactive

SMILES | Potency [1] | Potency [2] | Potency [3] | Potency [4] | activity change, negative = inhibition [5] | Potency [6] | activation [3] | activation [6] | Potency [5]
Cc1cccc(C(=O)Nc2cc(S(=O)(=O)N3CCOCC3)ccc2N2CCCC2)c1 | inactive | inactive | inactive | inactive | – | inactive | – | – | inactive
O=C1COc2ccc(C(=O)COC(=O)c3ccc([N+](=O)[O-])cc3Cl)cc2N1 | inactive | inactive | inactive | inactive | – | inactive | – | – | inactive
Cc1ccc(NC(=O)CN2C(=O)C(c3ccc(C(C)(C)C)cc3)=NC2(C)C)cc1 | inactive | inactive | inactive | inactive | – | inactive | – | – | inactive
C/C(CC(=O)Nc1ccc2ccccc2c1)=N\NC(=O)c1ccc(O)c(O)c1 | 53.6 µM (active) | inactive | inactive | inactive | – | inactive | – | – | inactive
COc1cc(/C=C(\C#N)c2nc3ccc(C)cc3[nH]2)cc([N+](=O)[O-])c1O | 33.8 µM (active) | inactive | inactive | 75.7 µM (active) | – | inactive | – | – | inactive
Cc1ccc(S(=O)(=O)Nc2cc(C(=O)NCCN3CCCC3)ccc2N2CCCCC2)cc1 | inactive | inactive | inactive | inactive | – | inactive | – | – | inactive
COc1ccc(-c2cc3c(c4c2ccn4C)C2CCC3O2)cc1OC (stereo not given) | inactive | inactive | – | inactive | 9.79% [at 30.8 µM] | – | 6.95% [at 17.1 µM, percent relative to cAMP agonist control] | 10.3% [at 30.8 µM] | –
Cc1[nH][nH]c(=O)c1C(c1ccc(-c2ccc(Cl)c(C(=O)O)c2)o1)c1c(C)[nH][nH]c1=O | inactive | inactive | – | inactive | 34.9% [at 30.8 µM] | 11.2 µM (active) | 10.1% [at 17.1 µM, percent relative to cAMP agonist control] | – | –
[O-][n+]1c2ccccc2[n+]([O-])c2cc(O)ccc21 | 37.9 µM (active) | inactive | inactive | inactive | – | inactive | – | – | inactive
COC(=O)c1ccc2nc(-c3ccccc3)c(Cc3ccccc3C(F)(F)F)n2c1 | inactive | inactive | inactive | 0.757 µM (active) | – | inactive | – | – | inactive
O=C(NCc1ccco1)c1sc(=S)n2c1[nH]c(=O)c1ccccc12 | 14.1 µM (active) | inactive | – | inactive | 3.28% [at 30.8 µM] | – | 1.94% [at 17.1 µM, percent relative to cAMP agonist control] | -8.6% [at 30.8 µM] | –
COC(=O)CCNC(=O)NC(CCC(C)C)c1c(-n2cccc2)sc2c1CCN(C)C2 (stereo not given) | inactive | inactive | inactive | inactive | – | inactive | – | – | inactive
COc1ccc(N(C(=O)c2ccco2)S(=O)(=O)c2cc(OC)ccc2OC)cc1 | inactive | inactive | inactive | inactive | – | inactive | – | – | inactive
CC(OC(=O)CC1CCCCC1)C(=O)Nc1ccc(S(N)(=O)=O)cc1 (stereo not given) | inactive | inactive | – | inactive | -10.1% [at 30.8 µM] | – | 2.89% [at 17.1 µM, percent relative to cAMP agonist control] | 15.8% [at 30.8 µM] | –
Cc1onc(-c2c(Cl)cccc2Cl)c1COC(=O)c1ccc(Cl)cc1 | inactive | inactive | inactive | inactive | – | inactive | – | – | inactive
O=C(COC(=O)Cc1c(Cl)cccc1Cl)NCC1CCCO1 (stereo not given) | inactive | inactive | inactive | 75.7 µM (active) | – | inactive | – | – | inactive
COC(=O)[C@@H](NC(=O)Nc1ccc2c(c1)OCCO2)C(C)C | inactive | inactive | inactive | inactive | – | inactive | – | – | inactive
N#C/C(=C/c1ccc(O)c(O)c1)C(=O)NCc1ccc(Cl)cc1 | 12.6 µM (active) | inactive | – | inactive | -1.17% [at 30.8 µM] | – | 6.16% [at 17.1 µM, percent relative to cAMP agonist control] | 19.6% [at 30.8 µM] | –
Cc1nc(-[n+]2nc(-c3ccncc3)nn2-c2ccccc2)sc1C | 22.4 µM (active) | inactive | – | inactive | -23.3% [at 30.8 µM] | – | 5.19% [at 17.1 µM, percent relative to cAMP agonist control] | 2.91% [at 30.8 µM] | –
Cc1ccc(C)c(S(=O)(=O)N2CCN(C(=O)CCc3nc4ccccc4c(=O)[nH]3)CC2)c1 | inactive | inactive | – | inactive | -11.5% [at 30.8 µM] | – | 4.63% [at 17.1 µM, percent relative to cAMP agonist control] | 23.6% [at 30.8 µM] | –
